Assay outcomes: PubChem, National Center for Advancing Translational Sciences (NCATS)
G9a inh: blocks human histone lysine methyltransferase G9a. G9a H3K9 monomethylation, AlphaScreen, 2 h. Q96KQ7. 8.8% of 350,000 active. Potency, µM (doses to about 102 µM), hits mostly inhibitors. AID 504332; also: nearly all actives have a fitted effect of over 75% in size
Target sequence (Q96KQ7 913-1193 limits assumed): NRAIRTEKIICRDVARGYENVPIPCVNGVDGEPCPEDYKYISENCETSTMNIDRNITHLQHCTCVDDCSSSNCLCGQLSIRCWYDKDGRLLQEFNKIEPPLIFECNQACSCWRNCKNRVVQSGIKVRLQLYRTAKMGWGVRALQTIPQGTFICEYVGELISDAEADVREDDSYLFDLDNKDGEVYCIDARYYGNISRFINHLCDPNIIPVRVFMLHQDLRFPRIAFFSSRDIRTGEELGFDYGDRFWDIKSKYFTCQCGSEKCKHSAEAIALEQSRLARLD
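Enzyme 20 nM + cpd, 15 min RT; add b-H3K9 pep 500 nM / SAM 20 uM; 2 h RT; anti-H3K9me1 Ab 0.5 ug/mL + SA donor / anti-rabbit acceptor beads 20 ug/mL each, 10 min; AlphaScreen read.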
Sfp PPTase inh: inhibitors of Bacillus subtilis Sfp phosphopantetheinyl transferase. Biochemical Sfp PPTase activity, qHTS. Q9F4F7. AID 1490. 3.5% of 310,000 active. Potency, µM, usual class: inhibitors;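 also: the enzyme is Sfp with the accession as filed and its product quenches rhodamine fluorescence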
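Compounds were incubated with enzyme (final 15 nM) for 15 min at room temperature before substrate addition started the reaction. Fluorescence at 525 nm excitation, 598 nm emission was recorded immediately and after 30 minutes.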
Coupling enz: counter-screen for Giardia aldolase inhibitors: coupling enzyme system; coupling enzyme system counterscreen, AmpLite Red fluorescence; AID 2472; activity change, negative = inhibition, % at 58.2 µM, hits read low; 0.67% of 290,000 active; in the data active = activity change below about -30%
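Compounds tested against the coupling enzymes alone at 57.5 uM final; readout was AmpLite Red fluorescence (525/598 nm) after 20 min at RT.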
Tau FP inhib: inhibitors of human tau fibril formation | P10636 | K18 P301L tau heparin fibrillization, Alexa594 FP, 6 h | Potency, µM (top dose mostly 57.7 µM), most hits filed as inhibitors | 0.39% of 280,000 active; also: nearly all actives have a fitted effect of over 55% in size
Target sequence (P10636 561-689 P618L limits assumed): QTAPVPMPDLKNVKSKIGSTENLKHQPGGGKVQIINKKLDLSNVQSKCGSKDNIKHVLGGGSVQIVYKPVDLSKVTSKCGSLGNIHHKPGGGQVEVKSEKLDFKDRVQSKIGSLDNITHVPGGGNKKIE
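Recombinant K18 P301L […], labeled with Alexa 594 at 0.24 uM over 15 uM unlabeled; heparin inducer 20 uM final; 37 C, 6 hr; FP endpoint.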
Tau ThT inhib: inhibitors of human tau fibril formation, thioflavin T binding; P10636; recombinant tau K18 P301L, heparin-induced fibrillization, ThT fluorescence; Potency, µM (titrated, usually from 57.4 µM), usual class: inhibitors; 2.1% of 270,000 active; also: nearly all actives have a fitted effect of over 55% in size
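In this qHTS, human K18 P301L tau is incubated with compound and heparin for 6 hr at 37 C, and Thioflavin T fluorescence then reports fibril load.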
Tau fluor cs: counter-screen for tau fibril formation inhibitors. tau K18 P301L Alexa594 fluorescence, heparin fibrillization. Potency, µM (series often up to 57.7 µM). 0.93% of 280,000 active. AID 1463; also: nearly all actives have a fitted effect of over 55% in size
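Human tau K18 P301L (15 uM unlabeled, 0.24 uM Alexa 594-labeled) in 100 mM sodium acetate pH 7 with 20 uM heparin, 6 hr at 37 C. ThT 30 uM added, 1 hr ambient; Alexa 594 FP and total fluorescence read at 555/632 nm.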
Numbers stand for hits; [ ] = dose if it differs, or a comment. The list is not random: actives were taken first. Their share in the collection is about 11%. Unless noted, calls follow the shape of the dose curve; as a rule, active = well fitted curve in the direction sought with a large enough effect; inconclusive = small, poorly fitted or top-dose-only effect, or another doubt; inactive = no such curve, though single readings can be large; an effect the other way counts as inactive or inconclusive.

CCC(=O)N(Cc1c(C)nn(-c2ccccc2)c1Cl)c1ccc(Cl)cc1 was read as G9a inh inactive, Sfp PPTase inh inactive, Coupling enz inactive, Tau FP inhib inconclusive, Tau ThT inhib inconclusive and Tau fluor cs inactive.
Cc1nn(CC(=O)c2cccc(Cl)c2)c(C)c1[N+](=O)[O-] was read as G9a inh inactive, Sfp PPTase inh inactive, Coupling enz inactive, Tau FP inhib inactive, Tau ThT inhib inactive and Tau fluor cs inactive.
CC(=O)Nc1nc(-c2ccc3c(c2)CCO3)cs1 was read as G9a inh inconclusive, Sfp PPTase inh inactive, Coupling enz inactive, Tau FP inhib inactive, Tau ThT inhib inactive and Tau fluor cs inactive.
Screening CC(NO)/C(=N\O)c1cccs1 (stereo unspecified) returned G9a inh 4µM, Sfp PPTase inh inconclusive, Coupling enz inactive, Tau FP inhib inconclusive, Tau ThT inhib inactive and Tau fluor cs inactive.
`COc1cc(N=Nc2ccccc2C(=O)O)ccc1O` gave G9a inh 50µM, Sfp PPTase inh inactive, Coupling enz inactive, Tau FP inhib inactive, Tau ThT inhib 7.1µM and Tau fluor cs inactive.
Screening O=c1c(-c2ccco2)[n+]([O-])c2ccccc2n1OCc1ccccc1[N+](=O)[O-] returned G9a inh 35µM, Sfp PPTase inh 50µM, Coupling enz inactive, Tau FP inhib inactive, Tau ThT inhib inconclusive and Tau fluor cs inactive.
COc1ccc(C2Nc3ccccc3C(=O)N2c2ccccc2)cc1CN1CCOCC1 (stereo unspecified) was read as G9a inh inconclusive, Sfp PPTase inh inactive, Coupling enz inactive, Tau FP inhib inactive, Tau ThT inhib inactive and Tau fluor cs inactive.
`CCOC(=O)c1cc(S(=O)(=O)NC2CCN(C(=O)OCC)CC2)cn1C` gave G9a inh 50µM, Sfp PPTase inh inactive, Coupling enz inactive, Tau FP inhib inactive, Tau ThT inhib inactive and Tau fluor cs inactive.
For COc1ccccc1N1CCN(CCCNC(=O)c2cnn(-c3ccccc3)c2C2CCN(C(=O)OC(C)(C)C)CC2)CC1 the results were G9a inh inactive, Tau FP inhib inactive, Tau ThT inhib inactive and Tau fluor cs inactive.
`CN1C(=O)/C(=C\c2ccccc2OCc2ccccc2)SC1=S` gave G9a inh inactive, Sfp PPTase inh inactive and Coupling enz inactive.
Screening CCOC(=O)c1nn(-c2ccccc2)c(C(=O)OCC)c1N returned G9a inh inactive[12.7 µM], Sfp PPTase inh inactive, Coupling enz inactive, Tau FP inhib inactive, Tau ThT inhib inactive and Tau fluor cs inactive.
`O=C(N/N=C\c1ccc[nH]1)C1COc2ccccc2O1` (stereo unspecified) gave G9a inh inactive, Sfp PPTase inh inactive, Coupling enz inactive, Tau FP inhib inactive and Tau fluor cs inactive.
Screening O=C(CCN1CCCC1Cc1ccccc1)c1ccc2c(c1)OCCO2 (stereo unspecified) returned G9a inh 2.8µM, Sfp PPTase inh 50µM, Coupling enz inactive, Tau FP inhib inconclusive, Tau ThT inhib inactive and Tau fluor cs inactive.
Screening O=C(NC1CCCCC1)c1ccc(-c2cccc([N+](=O)[O-])c2)o1 returned G9a inh inactive, Sfp PPTase inh inactive and Coupling enz inactive.
Cc1ccc(-n2c(C)cc(C(=O)Cn3nc(C(=O)O)c4ccccc4c3=O)c2C)cc1 was read as G9a inh 79µM, Sfp PPTase inh inactive, Coupling enz inactive, Tau FP inhib inactive, Tau ThT inhib inconclusive and Tau fluor cs inactive.
`COc1ccc(CCNC(=O)c2ccc3c(c2)N(Cc2ccccc2F)C(=O)c2ccccc2S3(=O)=O)cc1OC` gave G9a inh 7.9µM, Tau FP inhib inconclusive, Tau ThT inhib inactive and Tau fluor cs inconclusive.
`O=C(CN(c1ccccc1)S(=O)(=O)c1ccccc1[N+](=O)[O-])Nc1ccccc1C(=O)N1CCOCC1` gave G9a inh inactive, Sfp PPTase inh inactive, Coupling enz inactive, Tau FP inhib inactive, Tau ThT inhib inactive and Tau fluor cs inactive.
Screening O=C1C=C(Nc2cccc3cccnc23)c2ccccc2C1=O returned G9a inh 35µM, Sfp PPTase inh inactive and Coupling enz -65.
`CCn1c(C)nc2cc(C(=O)NNS(=O)(=O)c3c(F)cc(F)c(Cl)c3F)ccc21` gave G9a inh 40µM, Sfp PPTase inh inactive, Coupling enz inactive, Tau FP inhib inactive, Tau ThT inhib inactive and Tau fluor cs inactive.
`COC(=O)C1=C(C)N(c2ccc(C(=O)OC)cc2)C(=O)C1` gave G9a inh inactive[12.7 µM], Sfp PPTase inh inactive, Coupling enz inactive, Tau FP inhib inactive, Tau ThT inhib inactive and Tau fluor cs inactive.
Screening O=C(Nc1ccccn1)Nc1cccs1 returned G9a inh 56µM, Sfp PPTase inh 50µM, Coupling enz inactive, Tau FP inhib inactive, Tau ThT inhib inactive and Tau fluor cs inactive.
For COc1cccc(NC(=O)C2CCC(CNS(=O)(=O)c3csc(C(N)=O)c3)CC2)c1 (stereo unspecified) the results were G9a inh inactive, Tau FP inhib inactive, Tau ThT inhib inactive and Tau fluor cs inactive.
O=C(Cc1csc(Nc2nc(=S)[nH]c3ccccc23)n1)N1CCN(c2cccc(C(F)(F)F)c2)CC1 was read as G9a inh inactive, Sfp PPTase inh inactive, Coupling enz inactive, Tau FP inhib inconclusive, Tau ThT inhib inactive and Tau fluor cs inactive.
Screening COc1ccc(/C=C2\SC(=S)NC2=O)cc1OS(=O)(=O)c1ccc(NC(C)=O)cc1 returned G9a inh inconclusive, Sfp PPTase inh inactive, Coupling enz inactive, Tau FP inhib inactive, Tau ThT inhib 13µM and Tau fluor cs inactive.
Screening O=C(NCCNc1ccc([N+](=O)[O-])cc1)c1cccc(Br)c1 returned G9a inh inactive, Sfp PPTase inh inconclusive, Coupling enz inactive, Tau FP inhib inactive, Tau ThT inhib inconclusive and Tau fluor cs inactive.
Screening c1ccc2c(-c3ccncc3)c[nH]c2c1 returned G9a inh inactive, Sfp PPTase inh inactive, Coupling enz inactive, Tau FP inhib inactive, Tau ThT inhib inactive and Tau fluor cs inactive.
`Cc1cc(C)nc(NN2C(=O)/C(=C/c3ccccc3)SC2=S)n1` gave G9a inh 40µM, Sfp PPTase inh 32µM, Coupling enz inactive, Tau FP inhib inactive, Tau ThT inhib inconclusive and Tau fluor cs inactive.
`CC1=C(C(=O)Nc2ccc(C)cc2C)C(c2ccccc2F)n2nc(SCC(=O)c3ccc(C)cc3)nc2N1` (stereo unspecified) gave G9a inh inactive, Tau FP inhib inconclusive, Tau ThT inhib inconclusive and Tau fluor cs inactive.
`O=C(Nc1ccc2snnc2c1)N1CCOCC1` gave G9a inh inconclusive, Sfp PPTase inh inactive, Coupling enz inactive, Tau FP inhib inactive, Tau ThT inhib inactive and Tau fluor cs inactive.
CCC1(CC)NC(=O)N(CC(=O)OC(C)C(=O)Nc2ccc(NC(C)=O)cc2)C1=O (stereo unspecified) was read as G9a inh inactive[0.501 µM].
c1ccc2c(N3CCCCC3)ncnc2c1 was read as G9a inh inactive[12.7 µM], Sfp PPTase inh inactive, Coupling enz inactive, Tau FP inhib inactive, Tau ThT inhib inactive and Tau fluor cs inactive.
Screening CC1Cc2ccccc2N1C(=S)NC(=O)c1ccco1 (stereo unspecified) returned G9a inh 39.8µM, Sfp PPTase inh 39.8µM, Coupling enz inactive, Tau FP inhib inactive, Tau ThT inhib inactive and Tau fluor cs inactive.
